Rows were chosen to be rich in hits. Some 1.1% of all compounds tested hit in one or more screens of this group.
NCOA1 inh – SRC1 coactivator transcriptional activity inhibitors, primary screen, cell-based, luminescence | Nuclear receptor coactivator 1 (Homo sapiens), Q15788 | HEK293 GAL4-SRC1 luciferase reporter | inhibition, % at 3.6 µM | 360,000 tested, 0.12% active | AID 588354, 2011;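 active means inhibition above the campaign mean plus 3 SD, with each screening campaign given its own cutoff, cut at about 60% in these data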;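 further: 0% = DMSO treated cells and 100% = gossypol at 36 µM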
SRC2 inh – inhibition of GAL4-SRC2 driven luciferase reporter, primary screen, SRC2 inhibitor project, cell-based, luminescence. Nuclear receptor coactivator 2 (Homo sapiens), Q15596. 370,000 tested, 0.17% active. HEK293 GAL4-SRC2 luciferase reporter. inhibition, % at 9 µM;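 active means inhibition above the mean inhibition of all tested compounds plus 3 SD, set per campaign, cut at about 52% in these data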;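 further: 0% = DMSO treated cells and 100% = cells given Gossypol at 36 µM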
NR2F2 inh – NR2F2 transcriptional activity inhibitors, primary screen, cell-based, luciferase reporter, HEK293T, luminescence. COUP transcription factor 2 (Homo sapiens), P24468. HEK293T NGFI-A luciferase reporter. inhibition, % at 8.6 µM. 370,000 tested, 0.7% active;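 active means inhibition above a per-plate cutoff, mean inhibition of test wells between control levels plus 3 SD, cut at about 38% in these data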;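 further: cells cotransfected with COUP-TFII expression vector driving the NGFI-A reporter; 0% = median of COUP-TF2 test wells and 100% = reporter-only cells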
NCOA3 inh – SRC3 coactivator transcriptional activity inhibitors, primary screen, cell-based, luminescence; inhibition, % at 3.6 µM; AID 588352, 2011; HEK293 GAL4-SRC3 luciferase reporter; 360,000 tested, 0.17% active;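 active means inhibition above a per-campaign cutoff, the mean of all compounds plus 3 SD, cut at about 60% in these data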;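 further: 0% = DMSO-treated cells and 100% = gossypol-treated cells at 36 µM; higher means less SRC3-driven luciferase light from the GAL4 reporter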
GalR3 antag – GalR3 antagonists in HEK293 cells, primary screen, cell-based, fluorescence readout | Galanin receptor type 3 (Homo sapiens), O60755 | 360,000 tested, 0.44% active | HEK293 GalR3-CNG cAMP membrane potential fluorescence; galR3 body fused to GalR1 C-terminus | AID 651719, 2012 | inhibition, % at 3 µM;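 active means inhibition above the screen-wide average plus 3 SD, cut at about 13% in these data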;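 further: forskolin and galanin both at EC90 stimulate the cells; cAMP rise reported by CNG channel membrane potential dye signal; 0% = forskolin plus galanin with DMSO and 100% = forskolin alone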
LRH-1 inv ag – LRH-1 (NR5A2) inverse agonists, primary screen, cell-based, luminescence, HEK293T, StAR-luciferase reporter. LRH-1 transfected, 24 h. inhibition, % at 3.6 µM. Nuclear receptor subfamily 5 group A member 2 (Homo sapiens), O00482. 360,000 tested, 0.13% active;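 active means inhibition above the mean inhibition of all tested compounds plus 3 SD, cut at about 73% in these data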;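 further: 0% = DMSO wells and 100% = reporter-only cells lacking LRH-1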
GalR3 conf – GalR3 antagonist hit confirmation, cell-based, fluorescence, triplicate; 1,600 tested, 59% active; inhibition, % at 3 µM; AID 652245, 2013; shares compounds with GalR3 antag; HEK293 GalR3 CNG cAMP biosensor, membrane potential fluorescence; galR3 fused to GalR1 carboxy tail; challenged with forskolin and galanin at EC90;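 active means inhibition above the primary screen's cutoff, the mean inhibition of all screened compounds plus 3 SD, cut at about 13% in these data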;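 further: 0% = forskolin plus galanin and 100% = forskolin alone with DMSO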
HEK-CNG parental – nonspecific cAMP agonists in parental HEK-CNG cells, counter-screen for GalR3 antagonist project, cell-based, fluorescence, high throughput | shares compounds with GalR3 antag | HEK293-CNG parental cells, cAMP membrane potential fluorescence; normalised: DMSO wells 0%, forskolin wells 100% | activation, % at 3 µM | 1,600 tested, 10% active | AID 652268, 2013; in the data active means activation above about 1.3%
Gal4-VP16 ctr – Gal4-VP16 luciferase reporter inhibitors, counter-screen for COUP-TFII antagonist project, cell-based, luminescence, HEK293 | shares compounds with NR2F2 inh | inhibition, % at 8.5 µM | 2,500 tested, 25% active | AID 687007, 2013; in the data active means inhibition above about 13%
COUP-TFII conf – NR2F2 transcriptional activity inhibitors, confirmation, cell-based, luciferase reporter, HEK293, triplicate; shares compounds with NR2F2 inh; HEK293 NGFI-A luciferase reporter, luminescence; inhibition, % at 8.5 µM; 2,500 tested, 45% active; AID 687008, 2013;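 active means mean inhibition over three repeats above a set limit taken from the earlier primary screen, cut at about 38% in these data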;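 further: 100% = cells given the luciferase reporter alone without the COUP-TF2 vector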
* = called active by the depositor; . = not tested or not shown.

SMILES	NCOA1 inh	SRC2 inh	NR2F2 inh	NCOA3 inh	GalR3 antag	LRH-1 inv ag	GalR3 conf	HEK-CNG parental	Gal4-VP16 ctr	COUP-TFII conf
O=[N+]([O-])c1ccc(Sc2cccc[n+]2[O-])c2nonc12	89*	93*	101*	84*	-6	90*	.	.	96*	105*
CCc1c(C)nc2ncnn2c1NCCc1ccc(OC)cc1	26	13	58*	9	15*	48	59*	0	9	52*
O=c1[nH]cccc1-c1nc2ccccc2n1Cc1ccc(F)cc1	3	-6	-14	-10	87*	-6	-3	-1	.	.
Cc1ccc(NC2=CC(=O)CC(c3ccccc3)C2)cc1 (stereo not drawn)	-13	-8	-4	-3	-4	5	.	.	.	.
COc1cccc(NC(=O)c2ccc(CN3CCc4ccccc4C3)cc2)c1	-6	-23	54*	-4	46*	1	102*	0	-46	18
Cc1ccc(-n2nc(C)c(/C=N/n3c(C)n[nH]c3=S)c2Cl)cc1	0	22	-1	14	.	-2	11	1	.	.
CC(C)COc1nc2c(c(=O)n(C)c(=O)n2C)n1C	-4	-3	16	-10	-10	9	.	.	.	.
CCCCCCCCCCn1c2c(c(=N)c3c1CCC3)CCC2	70*	27	81*	79*	28*	96*	39*	24*	21*	79*
CC(=O)c1cccc(NS(=O)(=O)c2ccc(C(=O)Nc3ccccc3)cc2)c1	-17	20	49*	31	56*	27	71*	0	12	48*
O=C(COc1ccc2ccccc2c1Br)Nc1ccncc1	-86	-18	51*	-29	61*	-19	60*	0	-79	-2
Cc1c(Cl)cccc1NC(=O)N1CCCN(c2nc(-c3ccccc3)ns2)CC1	14	14	57*	30	34*	23	99*	-1	8	51*
CCC(=O)c1ccc(OCC(=O)O)cc1	4	11	-3	-7	.	4	-2	0	.	.
O=C(NCc1cccc(C(F)(F)F)c1)c1ccc2sc([C@@H]3O[C@H](CO)[C@@H](O)[C@H]3O)nc2c1	9	-15	2	13	-2	4	.	.	.	.
CCC(C)(C)c1ccc(OCCCC[n+]2cccc(C)c2C)c(C(C)(C)CC)c1	34	-32	57*	65*	15*	79*	67*	1.3*	14*	60*
Nc1nc2ccccc2cc1C(=O)NCc1ccc(-c2ccccc2)cc1	.	17	65*	.	87*	58	97*	0	7	68*
COc1ccc(-n2cc(-c3ccccc3)[n+]3c2CCCCC3)cc1	27	14	35	46	0	38	.	.	.	.
CCN(CC)c1ccc(C(=C2C=CC(=[N+](CC)CC)C=C2)c2ccccc2)cc1	33	94*	105*	62*	33*	95*	64*	1.4*	98*	113*
Cc1ccc(C)c(OCc2cc(C(=O)NC(C)c3cnn(C)c3)no2)c1 (stereo not drawn)	-57	-32	-8	17	-9	38	.	.	.	.
CCCCCc1ccc(OCCC[n+]2ccccc2)c(CCCCC)c1	34	5	57*	66*	31*	59	36*	1.8*	14*	34
Cc1ccc([N+](=O)[O-])cc1S(=O)(=O)N1CCC(C)CC1	-25	11	-12	14	-3	6	.	.	.	.
CCN(CC)S(=O)(=O)c1ccc(/C=C/C(=O)Nc2ccc(Br)cc2F)cc1	25	26	56*	41	59*	33	99*	0	0	70*
Cc1cc(C(=O)NC2CCCc3c2cnn3-c2cccc(C)c2C)n(C)n1 (stereo not drawn)	12	14	67*	20	100*	44	105*	-1	8	68*
CSc1nc(C)c(CCOCc2ccccc2)c(=O)[nH]1	-2	-1	0	-9	-3	6	.	.	.	.
CCCCCCCCn1c2c(c(=N)c3ccccc31)CCC2	24	20	90*	78*	44*	84*	62*	11*	13*	73*
CC(O)CC(=O)OC[C@]12CC[C@H]3[C@@](C)(CC[C@H]4C(C)(C)CCC[C@]34C)[C@@H]1CC(C1=CC(=O)OC1O)O2 (stereo partly drawn)	38	42	87*	58	23*	78*	22*	1	52*	72*
SMILES	NCOA1 inh	SRC2 inh	NR2F2 inh	NCOA3 inh	GalR3 antag	LRH-1 inv ag	GalR3 conf	HEK-CNG parental	Gal4-VP16 ctr	COUP-TFII conf
Cc1cc(C(=O)NC2CCCc3c2cnn3-c2ccc(C)c(C)c2)no1 (stereo not drawn)	10	3	17	-16	0	2	.	.	.	.
Cc1ccc(-n2ncc3c2CCCC3NC(=O)c2ocnc2C)cc1C (stereo not drawn)	21	18	66*	27	101*	35	113*	0	6	61*
COc1cc(NC(=O)c2cc(C)on2)cc(C(=O)Nc2cccc(C(F)(F)F)c2)c1	8	16	16	1	-5	5	5	0	.	.
COc1ccc(CNC(=O)C2(CC3CC(c4ccccc4)=NO3)CCN(C(=O)OC(C)(C)C)CC2)cc1 (stereo not drawn)	10	0	-17	18	-1	-40	.	.	.	.
COCC(C)n1c(C)cc(C(=O)COC(=O)c2cnc(Cl)c(Cl)c2)c1C (stereo not drawn)	-7	28	-31	12	-5	8	.	.	.	.
CC(C)NC(=O)CSc1nc2[nH]ncc2c(=O)[nH]1	7	15	-3	7	-6	-6	.	.	.	.
